DAX1 inh-1 = DAX1 (NR0B1) inhibition, primary screen; HEK293T StAR-luciferase reporter, SF-1/DAX-1 repression relief; inhibition, % at 6.8 µM; 1.1% of 370,000 active; AID 652010;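 active = inhibition above the mean over all tested compounds plus 3 SD, cut at about 3.6% in these data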;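 note: higher inhibition means more luminescence from relief of DAX-1 repression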
ssDAF12 agonist = activators of S. stercoralis DAF-12 nuclear receptor. HEK293 ssDAF-12/GRIP1 lit1-tk-luc reporter, luminescence; % of 3 µM dafachronic acid response. activation, % at 6.8 µM. 1% of 370,000 active;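 active = activation above the mean over all tested compounds plus 3 SD, cut at about 0.9% in these data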
hcDAF-12 act = activators of H. contortus DAF-12 nuclear receptor. 1.4% of 370,000 active. HEK293 hcDAF-12 lit1-tk-luc reporter, luminescence; 0% DMSO, 100% Δ7-dafachronic acid. AID 652067. activation, % at 6.8 µM;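 active = activation above the mean of all tested compounds plus 3 SD, cut at about 5.5% in these data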
DAX1 inh-2 = inhibits human nuclear receptor DAX1; HEK293 Gal4-DAX1 luciferase reporter, luminescence; inhibition, % at 6.75 µM; 0.99% of 340,000 active; AID 504766;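 active = inhibition above the mean over all tested compounds plus 3 SD, cut at about 4.2% in these data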;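 note: inhibition shows as a rise in luminescence from relieved DAX1 repression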
Target sequence (P51843 207-470 limits assumed): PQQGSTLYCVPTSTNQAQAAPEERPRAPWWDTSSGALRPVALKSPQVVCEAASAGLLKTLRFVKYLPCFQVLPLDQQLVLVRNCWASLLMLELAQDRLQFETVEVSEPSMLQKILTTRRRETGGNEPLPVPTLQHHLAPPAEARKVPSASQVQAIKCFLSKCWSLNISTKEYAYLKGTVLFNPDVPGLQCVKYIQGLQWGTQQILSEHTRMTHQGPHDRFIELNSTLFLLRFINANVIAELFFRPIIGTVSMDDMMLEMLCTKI
hgDAF-12 ag = hgDAF-12 agonism, primary luciferase screen; activation, % at 6.8 µM; 1.8% of 370,000 active; AID 687014; HEK293 GAL4-hgDAF12 UAS-luciferase reporter, agonist luminescence; normalized to butyrate control;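 active = activation above a cutoff set at the mean of all screened compounds plus 3 SD, cut at about 10% in these data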
LXRb hcDAF ctr = counter-screen for hcDAF-12 agonists: agonists of human LXR-beta; shares compounds with hcDAF-12 act; HEK293 Gal4-LXR tk-luc reporter, luminescence, 24 h; normalized: DMSO 0%, positive control 100%; activation, % at 6.8 µM; 3,400 tested, under 10 active; AID 743027;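 active = mean percent activation of the reporter above a cutoff set as the average over tested compounds plus their standard deviation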
Target sequence (P55055 whole entry, looked up, the tested form may be a part): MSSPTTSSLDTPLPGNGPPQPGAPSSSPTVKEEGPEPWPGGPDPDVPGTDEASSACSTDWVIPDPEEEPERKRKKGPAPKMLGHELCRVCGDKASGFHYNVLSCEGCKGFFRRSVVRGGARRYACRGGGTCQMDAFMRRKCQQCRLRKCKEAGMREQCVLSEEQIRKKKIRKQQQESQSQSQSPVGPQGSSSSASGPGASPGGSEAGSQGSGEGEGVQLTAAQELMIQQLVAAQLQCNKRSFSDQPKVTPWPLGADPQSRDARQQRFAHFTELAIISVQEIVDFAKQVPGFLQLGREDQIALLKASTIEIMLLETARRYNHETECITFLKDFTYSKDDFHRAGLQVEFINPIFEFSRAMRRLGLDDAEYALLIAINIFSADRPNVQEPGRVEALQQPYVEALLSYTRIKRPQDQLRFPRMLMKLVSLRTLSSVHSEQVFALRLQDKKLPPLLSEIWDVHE
hcDAF12 conf = hcDAF-12 agonism, confirmation assay; AID 743032; shares compounds with hcDAF-12 act; 61% of 3,400 active; activation, % at 6.8 µM; HEK293 hcDAF-12 lit1-tk-luc reporter, luminescence; % of Δ7-dafachronic acid response;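 active = mean activation across triplicate tests above the threshold derived from the earlier primary screen, cut at about 5.5% in these data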
Of the large screens only hits and unclear results are named; the others gave an inactive call (follow-up assays come after a bar, where shown). Rows were chosen to be rich in hits. Some 4.1% of all compounds tested hit in one or more screens of this group.

CCOc1ccc(-n2c(SCc3ccc(C#N)cc3)nnc2-c2ccco2)cc1	none (no result: DAX1 inh-2)
O=C(NC1CCCC1)N1CCC(c2nc3ccc(Cl)cc3[nH]2)CC1	none (no result: DAX1 inh-2)
CN/N=C(\Cc1nc2ccccc2[nH]1)c1ccc([N+](=O)[O-])cc1	hcDAF-12 act 7.0 | LXRb hcDAF ctr inactive | hcDAF12 conf 7.8
COc1ccc(C(=O)CN2CCN(CCN3C(=O)c4cccc5cccc(c45)C3=O)CC2)cc1	none
COC(=O)c1ccc2nc(NC(=O)COC(=O)CSc3nc(C)cc(C)n3)sc2c1	hcDAF-12 act 10.7 | LXRb hcDAF ctr inactive | hcDAF12 conf 5.9
O=C(Nc1ccc(Br)c(C(F)(F)F)c1)[C@@H]1CC=C[C@@H]2CCN(CC3CC3)C(=O)[C@@H]21	none (no result: DAX1 inh-1, DAX1 inh-2)
CC(C)(C)NC(=O)CSc1nc(-c2ccc(F)cc2)cs1	hcDAF-12 act 7.2, hgDAF-12 ag 12 | LXRb hcDAF ctr inactive | hcDAF12 conf inactive
COc1ccc(O)c(-c2cc(-c3ccccc3Cl)[nH]n2)c1	hcDAF-12 act 7.5 | LXRb hcDAF ctr inactive | hcDAF12 conf inactive
CC1CN(C(=O)COC(=O)c2cc(=O)[nH]c3ccccc23)CC(C)O1 (stereo unspecified)	none
CCN(CC)C(=O)CSc1nnc(-c2cccs2)o1	none (no result: DAX1 inh-2)
Cc1ccc2nc(N3C(=O)C(O)=C(C(=O)c4ccc(C)o4)C3c3ccco3)sc2c1 (stereo unspecified)	DAX1 inh-1 4.1, hcDAF-12 act 8.1, hgDAF-12 ag 11.0 | LXRb hcDAF ctr inactive | hcDAF12 conf inactive
COc1ccc2cc(CN(CC3CCCO3)C(=S)Nc3ccccc3)c(=O)[nH]c2c1 (stereo unspecified)	none
CCCN(CCC)C(=O)c1ccc2c(c1)S(=O)(=O)c1ccccc1C2=O	none
Nc1cc2nn(-c3ccccc3)nc2cc1Cl	DAX1 inh-1 4.4, ssDAF12 agonist 3.4, hcDAF-12 act 14, hgDAF-12 ag 22 | LXRb hcDAF ctr inactive | hcDAF12 conf 17
COc1ccccc1N(C)S(=O)(=O)c1ccc(C(=O)OCC(=O)NCc2cccs2)cc1	none
COc1ccc2c(c1)CCc1c(C(=O)NCc3cccnc3)noc1-2	none
C[C@@H]1CN([C@H](C)CO)S(=O)(=O)c2ccc(Br)cc2O[C@H]1CN(C)CC1CCOCC1	none (no result: DAX1 inh-2)
Cc1ccc(-n2nc3cc(C)c(N)cc3n2)cc1	DAX1 inh-1 3.9, ssDAF12 agonist 2.5, hcDAF-12 act 15, hgDAF-12 ag 11 | LXRb hcDAF ctr inactive | hcDAF12 conf 16
CCOC(=O)c1sc(=NC(=O)c2cccs2)n(C)c1C	ssDAF12 agonist 2.5, hcDAF-12 act 7.8, hgDAF-12 ag 17 | LXRb hcDAF ctr inactive | hcDAF12 conf 23
COC[C@H]1CCCN1[C@H]1CS(=O)(=O)N[C@@H]1COCc1ccccc1	none (no result: DAX1 inh-2)
Cc1ccc(C(=O)NCC(c2ccco2)N2CCCCC2)s1 (stereo unspecified)	none
O=c1[nH]c(SCc2ccc(OC(F)(F)F)cc2)nc2c1CCC2	none (no result: DAX1 inh-2)
CCn1c(C)cc(C(=O)CN2C(=O)c3ccccc3S2(=O)=O)c1C	none
Cc1c(/N=C(\[O-])Nc2ccc(Br)cc2)sn[n+]1C	hcDAF-12 act 7.0, hgDAF-12 ag 11 (no result: DAX1 inh-2) | LXRb hcDAF ctr inactive | hcDAF12 conf 7.5
CC(=O)Nc1sc2c(c1-c1nc3ccccc3s1)CCN(C)C2	hcDAF-12 act 14 (no result: DAX1 inh-1, DAX1 inh-2) | LXRb hcDAF ctr inactive | hcDAF12 conf 9.4
CN(C)c1ccc(CN(Cc2ccco2)C(=O)c2ccco2)cc1	none
Cc1ccc(-c2nc(N/N=C/c3ccncc3)c3ccccc3n2)cc1	ssDAF12 agonist 1.1, hcDAF-12 act 15.3 | LXRb hcDAF ctr inactive | hcDAF12 conf 20.2
CC(=O)c1ccc(OC(C)c2nc3ccccc3s2)cc1 (stereo unspecified)	ssDAF12 agonist 1.0, hcDAF-12 act 7.7 | LXRb hcDAF ctr inactive | hcDAF12 conf 9.6
COC(=O)c1sc(NC(=O)c2oc3ccccc3c2C)nc1C	hcDAF-12 act 8.2 | LXRb hcDAF ctr inactive | hcDAF12 conf inactive
Cc1cc2ccccn2c1C(=O)Nc1cccc(Cl)c1	hcDAF-12 act 7.0 | LXRb hcDAF ctr inactive | hcDAF12 conf 6.1
C[C@@H]1CN([C@@H](C)CO)C(=O)CCCn2cc(nn2)CO[C@H]1CN(C)C(=O)Nc1ccc2c(c1)OCCO2	none (no result: DAX1 inh-2)
O=C(Nc1ccc(Cl)cc1)[C@@H]1[C@@H]2C(=O)N(c3ccc4ccccc4c3)C(=O)[C@@H]2[C@H]2C=CC=NN21	hcDAF-12 act 6.8 | LXRb hcDAF ctr inactive | hcDAF12 conf inactive
CC1(C)Nc2ccccc2C(=O)N1c1ccc(Br)cc1	ssDAF12 agonist 3.0, hcDAF-12 act 6.8, DAX1 inh-2 9.2, hgDAF-12 ag 13 | LXRb hcDAF ctr inactive | hcDAF12 conf inactive
CC(=NNc1nc2ccccc2s1)c1ncccn1	hcDAF-12 act 11, hgDAF-12 ag 12 | LXRb hcDAF ctr inactive | hcDAF12 conf inactive
O=C(NCc1cccs1)C(NS(=O)(=O)c1cccc2nsnc12)c1ccccc1 (stereo unspecified)	hcDAF-12 act 7.1 | LXRb hcDAF ctr inactive | hcDAF12 conf inactive
Nc1cc2c(cc1Cl)-c1ccccc1C2	hcDAF-12 act 7.5, hgDAF-12 ag 12 | LXRb hcDAF ctr inactive | hcDAF12 conf inactive
Cc1ccccc1-c1nnc(CS(=O)(=O)c2ccccc2)o1	ssDAF12 agonist 1.5, hcDAF-12 act 6.8, hgDAF-12 ag 11.8 | LXRb hcDAF ctr inactive | hcDAF12 conf 7.0
O=C(N/N=C/c1c[nH]c2ccccc12)c1ccc(Br)cc1	ssDAF12 agonist 1.1, hcDAF-12 act 7.3 | LXRb hcDAF ctr inactive | hcDAF12 conf inactive
COc1ccc(C)cc1S(=O)(=O)N(C)CC(=O)N1CCCCC1	none
CCCC1CCC2(CC1)CCC2OC(=S)Nc1ccccc1Cl (stereo unspecified)	none (no result: DAX1 inh-1, DAX1 inh-2)
Cc1ccc(-c2cc(-c3ccc(F)cc3)n[nH]2)c(O)c1	ssDAF12 agonist 4.8, hcDAF-12 act 20.1, DAX1 inh-2 11.8, hgDAF-12 ag 18.1 | LXRb hcDAF ctr inactive | hcDAF12 conf 17.9
CC(=O)N1N=C(c2ccccc2O)OC1(C)CC(=O)Nc1ccccc1 (stereo unspecified)	hcDAF-12 act 6.8 | LXRb hcDAF ctr inactive | hcDAF12 conf inactive
Cc1nccn1CC(=O)N/N=C/c1c[nH]c2ccccc12	hcDAF-12 act 8.3 | LXRb hcDAF ctr inactive | hcDAF12 conf inactive
COC(=O)[C@]12C[C@H](CC(=O)NCCc3ccccc3OC)C(=O)N(CCc3ccc(OC)c(OC)c3)C1=C[C@H](C(C)C)O[C@@H]2C1CC1	none (no result: DAX1 inh-2)
CNc1cnn(-c2ccc(C)cc2)c(=O)c1Cl	hcDAF-12 act 8.1 | LXRb hcDAF ctr inactive | hcDAF12 conf 9.1
O=C1C(=Cc2ccco2)C(=O)c2ccccc21	hcDAF-12 act 7.3 | LXRb hcDAF ctr inactive | hcDAF12 conf inactive
Cc1nc2cc(NC(=O)CCS(=O)(=O)c3ccccc3)ccc2s1	DAX1 inh-1 4.0, hcDAF-12 act 7.8, hgDAF-12 ag 12 | LXRb hcDAF ctr inactive | hcDAF12 conf inactive
COCCOC(=O)c1c(C)oc2ccc(O)c(CN3CCC(C)CC3)c12 (tested in a mixture with another compound)	none

Screening results (PubChem BioAssay)
